From PubChem BioAssay (NCATS)
Records with an inconclusive call do not appear. Values without a mark were called inactive. Calls come from the whole dose curve; as a rule, active = well fitted curve in the direction sought with a large enough effect; inconclusive = small, poorly fitted or top-dose-only effect, or another doubt; inactive = no such curve, though single readings can be large; an effect the other way counts as inactive or inconclusive. Square brackets hold non-standard residues; d marks the D form. Peptide text beside a SMILES is read from it. * marks the point of attachment. ξ: configuration not given here. Hexanoyl = CCCCCC(=O)*; ξL = CC(C)CC(N)C(=O)O
Note: 0% is about no effect.

System: not listed separately
Experiment: HEK293 12hr Apoptosis Induction qHTS against the NCATS CANVASS Library (AID 1347361)
Conditions: HEK293 caspase-3/7 Caspase-Glo luminescence; series mostly up to 46.1 µM; caspase activation: at the top concentration
Summary of the method: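 Apoptosis in HEK293 was scored as caspase-3/7 luminescence following 12 h treatment with a compound concentration series in qHTS format.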
For CC(C)=CCC[C@]1(C)[C@H]2CC(=O)[C@@]3(CO3)[C@@H]1C2, the “caspase activation” value was 6.68%.
In the case of CCCCCC(=O)N[C@@H](CC(C)C)C(=O)N[C@H](C=O)CCC(=O)O (Hexanoyl-Leu-Glu-aldehyde), the “caspase activation” value is reported as -3.05%.
With CC1(C)CC[C@]2(CO)CC[C@]3(C)C(=CCC4[C@@]5(C)CC[C@H](O)C(C)(C)C5CC[C@]43C)C2C1 (some centres not stated) the “caspase activation” value was 3.23%.

System: NAD(P)H diaphorase (Clostridium kluyveri)
Experiment: Diaphorse counterscreen qHTS: Assay Interference Panel against the NCATS CANVASS Library (AID 1347362)
Conditions: Diaphorase enzyme, resazurin to resorufin fluorescence; series mostly up to 57.5 µM; activity change, negative = inhibition: at the top concentration
Summary of the method: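 Clostridium kluyveri diaphorase in PBS + 0.01% Tween-20 preincubated 15 min with compounds. Resazurin and NADH then added for 5 min at room temperature in the dark; resorufin fluorescence read (ex 525, em 598).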
For CC(=O)N[C@H](C)c1nc(/C=C/C=C/C(=O)CC2CC(=O)CC[C@]2(C)O)cs1 (some centres not stated), the “activity change, negative = inhibition” value was -8.08%.
For CN1C(=O)C(=O)N2C(=C[C@]3(c4c[nH]c5ccccc45)c4ccccc4N[C@H]23)C1=O, the “activity change, negative = inhibition” value was -1.41%.
In the case of CN1CC[C@]23c4ccccc4N[C@H]1[C@]21CCN(C)[C@H]3Nc2ccccc21, the “activity change, negative = inhibition” value is reported as -8.26%.
For C/C=C1/C2=CCCN3C(=O)O[C@H]([C@H]1O)[C@H]23, the “activity change, negative = inhibition” value was -18.2%.
With O=C1CC(c2ccc(O)cc2)Oc2ccccc21 (configuration not stated) the “activity change, negative = inhibition” value was -17.8%.
For COc1c(O)cc(O)c2c(=O)cc(-c3ccccc3)oc12, the “activity change, negative = inhibition” value was -16.8%.
For COC1C(C)OC(OCC23C[C@@H]4[C@H](C)CC[C@H]4C4(C=O)CC2C=C(C(C)C)C34C(=O)O)[C@@H](O)[C@H]1O (some centres not stated), the “activity change, negative = inhibition” value was -23.2%.
With CN1CC[C@@]2([C@@]34CCN(C)[C@@H]3Nc3ccccc34)c3ccccc3N[C@@H]12 the “activity change, negative = inhibition” value was 2.5%.
In the case of COc1ccc(-c2oc3cc(OC)cc(OC)c3c(=O)c2O)cc1, the “activity change, negative = inhibition” value is reported as -1.25%.
In the case of CC[C@@H](C)[C@H]1NC(=O)C(CC(C)C)NC(=O)[C@@H](CC(C)C)NC(=O)[C@H](Cc2c[nH]c3ccccc23)NC(=O)CNC(=O)[C@@H](CC(N)=O)NC1=O (stereo partly drawn) (cyclo(GW[dL][ξL][dI][dN])), the “activity change, negative = inhibition” value is reported as 7.42%.
In the case of Cc1cc(O)cc2c1C(=O)c1c(O)cc(O)cc1C2=O, the “activity change, negative = inhibition” value is reported as -3.23%.
In the case of C=C(Cl)[C@](Cl)(CBr)CC[C@@H](Br)C(C)(C)Cl, the “activity change, negative = inhibition” value is reported as -9.11%.
In the case of C=C(C)C(=O)O[C@H]1C[C@@]2(C)OC(=CC2=O)/C(C)=C\[C@H]2OC(=O)C(=C)[C@H]12, the “activity change, negative = inhibition” value is reported as -2.57%.
In the case of C=C[C@]1(C)CC[C@@H]([C@H](C)C(=O)CC=C(C)C)O1, the “activity change, negative = inhibition” value is reported as -1.64%.
In the case of CC[C@@H]1C[C@@]2(CC)OC(=O)[C@@]3(CC)[C@H](CC)[C@@H]1[C@@H]23, the “activity change, negative = inhibition” value is reported as -5.59%.
In the case of [C-]#[N+][C@@]12C(=O)[C@@H]3[C@@H](O[C@@]4(C(=O)N(C)c5cccc1c54)C3(C)C)C(=O)[C@@]2(C)C=C, the “activity change, negative = inhibition” value is reported as 0.655%.
With COC(=O)c1cccc2oc(-c3cccc4oc(-c5c(C)cccc5O)nc34)nc12 the “activity change, negative = inhibition” value was -2.74%.
With C[C@@]12CCC[C@@](C)(C(=O)OP(=O)(O)OC[C@H]3O[C@@H](n4cnc5c(N)ncnc54)[C@H](O)[C@@H]3O)[C@H]1C[C@@H](O)[C@@]13C[C@@H](CC[C@@H]21)[C@](C)(O)C3 the “activity change, negative = inhibition” value was 7.67%.
For C[C@@]12CCC[C@@](C)(C(=O)O)[C@H]1CC[C@@]13C[C@@H](CC[C@H]12)[C@](C)(O)C3, the “activity change, negative = inhibition” value was -3.75%.
With O=C1OC(CCO)c2cccc(O)c21 (configuration not stated) the “activity change, negative = inhibition” value was 0%.
With C=C1C[C@]23C=CC(=O)[C@@](C)(CCCC(C)C(=O)N[C@@H](CO)C(=O)O)[C@@H]2C[C@@H]1CC3 (some centres not stated) the “activity change, negative = inhibition” value was -0.619%.
In the case of COc1cc2ccc(=O)oc2c(O)c1O[C@@H]1O[C@H](CO)[C@@H](O)[C@H](O)[C@H]1O, the “activity change, negative = inhibition” value is reported as -9.84% [at 34.3 µM].
With C/C(=C\[C@@H](C)CC/C=C/CC/C=C/C(=O)O)[C@@H](O)[C@H](C)C(=O)CCCC1CC(=O)NC(=O)C1 the “activity change, negative = inhibition” value was -3.92%.
For CO[C@@H](C[C@@H](C)[C@@H](O)/C=C/C=C/CNC(=O)C(C)(C)[C@H](O)\C(C)=C/C=C\C=C\Cc1cnco1)[C@]1(O)[C@@H](C)C(=O)N(C)[C@@]12COC2=O, the “activity change, negative = inhibition” value was -4.34%.
In the case of O=C1CC(c2ccc(O)cc2)Oc2cc(O)cc(O)c21 (configuration not stated), the “activity change, negative = inhibition” value is reported as -8.02%.
For O=C1CC(c2ccc(O)cc2)Oc2cc(O)ccc21 (configuration not stated), the “activity change, negative = inhibition” value was -20.4%.
For CN1CC[C@@]23c4ccccc4N[C@@H]1[C@@]21CCN(C)[C@@H]3Nc2ccccc21, the “activity change, negative = inhibition” value was -2.85%.
For C[C@@]12CCC[C@@](C)(C(=O)O)[C@H]1C[C@@H](O)[C@@]13C[C@@H](CC[C@@H]21)[C@](C)(O)C3, the “activity change, negative = inhibition” value was -3.04%.
For O=Cc1ccc2n1C[C@]1(OC2)O[C@H](CO)[C@@H](O)[C@@H]1O, the “activity change, negative = inhibition” value was 0.199%.
For C=C[C@@]1(C)CC[C@@H]([C@H](C)C(C)=O)O1, the “activity change, negative = inhibition” value was -15.3%.
For C/C=C(/CO)C(=O)O[C@@H]1[C@H](O)[C@@H](C(=O)OC)O[C@@H]2C[C@H]3OC(n4cnc5c(N)ncnc54)[C@H](OC)[C@H]3O[C@@]12O (some centres not stated), the “activity change, negative = inhibition” value was -16.6%.
For C/C=C/[C@H]1[C@H]2C(=O)c3c(O)c(C)c(O)c(C)c3[C@]1(C(=O)O)C(=O)C=C2C, the “activity change, negative = inhibition” value was -7.39%.
For C[C@@]12C[C@@H](C[C@@H]3C(=O)O[C@@H](c4ccoc4)[C@H](OC(=O)c4ccccc4)[C@@H]31)OC2=O, the “activity change, negative = inhibition” value was 2.59%.
For C=C1CCC2C(C)(C(=O)O)CCC(CC/C(C)=C/C(=O)NC(CCC(N)=O)C(=O)O)[C@@]2(C)C1 (some centres not stated), the “activity change, negative = inhibition” value was -1.44%.
With C=C1[C@@]2(C)CC3C4(C)CCC(O)C(C)(C)C4CCC3(C)[C@]1(C(=O)OC)C(=O)C(C)(O)C2=O (some centres not stated) the “activity change, negative = inhibition” value was -8.93%.
In the case of CC(C)=CCC[C@]1(C)[C@H]2CC(=O)[C@@]3(CO3)[C@@H]1C2, the “activity change, negative = inhibition” value is reported as -2.22%.
For CCCCCC(=O)N[C@@H](CC(C)C)C(=O)N[C@H](C=O)CCC(=O)O (Hexanoyl-Leu-Glu-aldehyde), the “activity change, negative = inhibition” value was -15.6%.
For COc1ccc([C@@H]2c3cc4c(cc3C(=O)C(C)C2C)OCO4)cc1OC (some centres not stated), the “activity change, negative = inhibition” value was -14.6%.
In the case of CC1(C)CC[C@]2(CO)CC[C@]3(C)C(=CCC4[C@@]5(C)CC[C@H](O)C(C)(C)C5CC[C@]43C)C2C1 (some centres not stated), the “activity change, negative = inhibition” value is reported as -2.07%.
